Many of the other results were omitted from the sample, so hits are more common in it than they were.
Cruzain Triton = cruzain (T. cruzi) inhibition with detergent | P25779 | purified cruzain, Z-FR-AMC fluorescence, 0.01% Triton | Potency, µM, without a hit: max response, negative = inhibition, hits mostly inhibitors | 200,000 compounds, 0.43% hits | AID 1478;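 also: plate controls were neutral wells for no effect and buffer without enzyme for full effect; nearly all actives have a fitted effect of over 40% in size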
Target sequence (P25779 123-467 limits assumed): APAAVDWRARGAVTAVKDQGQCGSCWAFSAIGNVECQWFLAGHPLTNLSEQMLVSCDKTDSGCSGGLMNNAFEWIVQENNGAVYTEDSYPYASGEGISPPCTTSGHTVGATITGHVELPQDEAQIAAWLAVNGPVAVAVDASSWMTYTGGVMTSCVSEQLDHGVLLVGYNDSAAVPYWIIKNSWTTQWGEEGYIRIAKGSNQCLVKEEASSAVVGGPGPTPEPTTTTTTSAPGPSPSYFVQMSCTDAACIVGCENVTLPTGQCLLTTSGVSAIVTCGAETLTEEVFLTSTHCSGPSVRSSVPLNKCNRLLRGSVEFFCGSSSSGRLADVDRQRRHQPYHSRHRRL
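Detergent-containing run (0.01% Triton X-100) in acetate buffer pH 5.5 with 5 mM DTT: enzyme at 1.5 nM final, 15 min compound preincubation at room temperature, then 2 uM Z-FR-AMC substrate. Activity taken as 60 s fluorescence increase at 360/450 nm.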
Giardia FBPA inh = inhibitors of Giardia lamblia fructose-1,6-bisphosphate aldolase. 290,000 compounds, 0.71% hits. purified Giardia FBPA. Potency, µM (doses to about 59.6 µM), inactives show at the highest dose activity, negative = inhibition, actives largely listed as inhibitors; also: nearly all actives have a fitted effect of over 55% in size
Target sequence (A8B2U2 whole entry, looked up): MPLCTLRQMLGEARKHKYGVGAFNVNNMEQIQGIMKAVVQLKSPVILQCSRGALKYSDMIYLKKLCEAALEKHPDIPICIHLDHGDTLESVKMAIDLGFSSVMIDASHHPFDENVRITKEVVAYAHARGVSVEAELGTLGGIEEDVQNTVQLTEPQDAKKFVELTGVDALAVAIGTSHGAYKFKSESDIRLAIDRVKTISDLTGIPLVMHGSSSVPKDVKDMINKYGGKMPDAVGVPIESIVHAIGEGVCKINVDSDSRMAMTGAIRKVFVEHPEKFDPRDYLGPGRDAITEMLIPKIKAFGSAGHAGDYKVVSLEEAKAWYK
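40 nM FBPA preincubated 10 min at RT with compound (up to 57.5 uM final), then substrate plus GAPDH/TPI/NAD/arsenate coupling and diaphorase/resazurin added. Fluorescence read after 20 min at RT, 525/598 nm.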
Cruzain inh noDet = cruzain (T. cruzi) inhibition without detergent; P25779; purified cruzain, Z-FR-AMC fluorescence, no detergent; Potency, µM, without a hit: max response, negative = inhibition, usual class: inhibitors; 200,000 compounds, 2.3% hits; AID 1476;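 also: plate controls were enzyme without inhibitor for no effect and buffer without enzyme for full effect; nearly all actives have a fitted effect of over 40% in size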
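Purified cruzain at 1.5 nM, pre-incubated 15 min with compound at room temperature in 100 mM sodium acetate pH 5.5, 5 mM DTT, 0.00005% Triton X-100. Reaction started with 2 uM Z-FR-AMC; AMC fluorescence increase over 60 s gives rate.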
Starred values were filed as active, the others as inactive; ? = inconclusive; nt = not tested or not shown; [ ] = remark or other dose. Calls follow the shape of the dose curve; as a rule, active = well fitted curve in the direction sought with a large enough effect; inconclusive = small, poorly fitted or top-dose-only effect, or another doubt; inactive = no such curve, though single readings can be large; an effect the other way counts as inactive or inconclusive. Unless noted, % is scaled to controls: 0 for no effect and ±100 for the full control effect; potency is read from the fitted curve at half-maximal effect.

SMILES	Cruzain Triton	Giardia FBPA inh	Cruzain inh noDet
COc1ccc2[nH]cc(CCNc3cc(-c4c(C)noc4C)ncn3)c2c1	-5%	-5%	-12%
O=c1c(O)c(-c2ccccc2)oc2cc(O)cc(O)c12	-1%	4%	-1%
COCCOC(=O)c1c(C)n(S(=O)(=O)c2ccc(C)cc2)c2ccc(NS(=O)(=O)c3ccc(C)cc3)cc12	-3%	nt	10µM*
COc1ccc(/C=C/C(=O)OCC(=O)Nc2cc(C(F)(F)F)ccc2Cl)cc1	-9%	2%	25µM*
CN(C)S(=O)(=O)c1cccc(NC(=O)COC(=O)c2cc(-c3cccc(Br)c3)nc3ccccc23)c1	-1%	1%	10µM*
O=C(c1ccc2c(c1)N(Cc1ccc(Cl)cc1)C(=O)c1ccccc1S2=O)N1CCC(Cc2ccccc2)CC1 (stereo not drawn)	0%	nt	?
Cc1cnc(CNc2ncnc3ccc(-c4ccccc4C(F)(F)F)cc23)cn1	-3%	1%	?
COc1cc(CNC(C)(C)CO)ccc1OCC(=O)NC(C)(C)C	-1%	2%	2%
Cc1ccc(C)c(NC(=O)CN2C(=O)c3cccc4cccc2c34)c1	-1%	nt	4%
CC(C)[C@H](NC(=O)OC(C)(C)C)[C@@H](O)CC(=O)OC(C)(C)C	nt	1%[12.9 µM]	nt
O=C(CO)[C@@H](O)C(O)[C@@H](O)CO (stereo partly drawn)	nt	3%	nt
CSc1ccc(C2c3[nH]c4ccccc4c3CCN2C(=O)CCC2CCCC2)cc1 (stereo not drawn)	2%	nt	10µM*
COc1cc(CN(C(=O)COc2ccccc2Cl)c2ccccn2)cc(OC)c1OC	-2%	nt	?
N=C1/C(=C\c2ccc(-c3cccc(C(=O)O)c3)o2)C(=O)N=C2SC=C(c3ccccc3)N12	nt	-18%	nt
Cc1c(O)ccc2c(CN3CCN(Cc4ccccc4)CC3)cc(=O)oc12	nt	-6%	nt
CCc1nnc(NS(=O)(=O)c2ccc(NC(=S)NC(=O)c3ccc(Br)cc3)cc2)s1	?	0%	7%
CC(C)C(=O)NNC(=O)CN1CCN(c2nc(-c3ccccc3)cs2)CC1	nt	0%	nt
Cc1cc(/C=C2\Cc3ccccc3C2=O)c(C)n1-c1ccccc1	-8%	?	16µM*
c1ccc(N2CCN(c3nc4cc5c(cc4s3)OCO5)CC2)cc1	-5%	6%	13µM*
COC(=O)C1=C(C)N(Cc2ccccc2)[C@]23O[C@](C(=O)OC)(C(=O)N2C1c1ccccc1)C1CCOC(=O)C13 (stereo partly drawn)	nt	-1%[12.9 µM]	nt
Cc1c(NS(=O)(=O)c2ccc3c(c2)OCCO3)cccc1-c1nc2cccnc2s1	-1%	30%	16µM*
CN(C)c1ccc(CNC(=O)c2ccc(Cn3c(=O)c4cccn4c4cccnc43)cc2)cc1	-1%	nt	-5%
Cc1cccc(CCNC(=O)CCc2c(C)nc3c(c(C)nn3-c3ccccc3)c2C)c1	-2%	nt	1%
N#CC1=C2SCN(C3CCCCC3)CN2C(=O)CC1c1ccc(Br)cc1 (stereo not drawn)	?	nt	17%
Cc1ccc(-n2c(N)c(C(=O)N3CCN(C)CC3)sc2=S)cc1	1%	10µM*	-11%
SMILES	Cruzain Triton	Giardia FBPA inh	Cruzain inh noDet
CCOc1ccc(/C=C/c2nc(C#N)c(N3CCN(CC)CC3)o2)cc1	-9%	nt	-3%
Nn1c(SCC(=O)NC2CCCCC2)nnc1-c1ccc(Cl)cc1	0%	0%	-1%
CCOC(=O)C1CCN(Cc2ccc3ccccc3c2)CC1	nt	-27%	nt
CNCCCOc1ccc(C(C)(C)c2ccccc2)cc1	2%	?	?
Cc1ccc(/C=C2\SC(=S)N(CC(=O)Nc3ncc(Cc4ccccc4Cl)s3)C2=O)cc1	-10%	12%	3.2µM*
COc1ccc(C)cc1NC(c1nnc(-c2ccccc2)o1)c1ccc(F)cc1Cl (stereo not drawn)	-6%	nt	?
O=C(O)C[C@H]1OCC=C2CN3CC[C@]45c6ccccc6N[C@@H]4[C@H]1[C@H]2C[C@H]35	1%	nt	4%
O=C(c1cnccn1)N1CCC2(CC1)CCN(c1cccc(-c3ccccc3)c1)CC2	-2%	-5%	?
COc1ccc(O[C@H]2C=C[C@@H](c3ccccc3)O[C@H]2COC(=O)CC/C(C)=N\OC[C@@H](O)COCc2ccco2)cc1	nt	0%[12.9 µM]	nt
Cc1ccc(Cl)cc1NC(=O)c1oc2c(c1C)-c1[nH]ncc1CC2	2%	nt	3%
CN(C)Cc1ccc(-c2cc3onc(-c4ccccc4)c3c(=O)n2C)cc1	6%	nt	2%
COc1cc(C)c(CC/C(C)=C/C=C/C(C)=O)c(C)c1C	-9%	-8%	10%
CCc1ccc(NC(=O)CSc2nc3cc(C(=O)OC)ccc3c(=O)n2Cc2ccco2)cc1	1%	4%	5µM*
COC(=O)c1c(NC(=S)Nc2ccccc2Cl)sc(C)c1C	-3%	-3%	13µM*
O=C1CCCC2=C1C(c1cn(-c3ccccc3)nc1-c1cccs1)c1c([nH]c(=O)[nH]c1=O)N2 (stereo not drawn)	14µM*	0%	13µM*
CCOC(=O)N1CCN(CCC(=O)c2ccc(Cl)cc2)CC1	14µM*	-18%	13µM*
CCOc1ccc(NC(=O)C(c2ccccn2)N(C(=O)CCl)c2ccc(OCC)cc2)cc1 (stereo not drawn)	-2%	?	0%
Cc1cccc(C)c1OCC(=O)Nc1cccc(-c2nnc(-c3ccccc3)o2)c1	4%	2%	?
CCCCOc1ccc(C(=O)N(Cc2ccc(N(C)C)cc2)Cc2ccco2)cc1	-11%	nt	-25%
O=C(Cn1c2c(sc1=O)C1c3ccccc3OCC1CS2)Nc1ccc(Cl)c(Cl)c1 (stereo not drawn)	-2%	-7%	6.3µM*
Cn1c(=O)n(CC(=O)O)c(=O)c2c1nc1n2CCCN1c1ccc(Cl)cc1	0%	nt	-1%
CC(=O)Nc1ccc(SCCN2CCN(C)CCC2=O)cc1	nt	0%	nt
CCc1ccc(C(=O)COC(=O)CNC(=O)Cc2ccccc2)cc1	nt	2%	nt
CC(C)(CO[C@H]1C[C@H]2CC[C@@]1(C)C2(C)C)[N+](=O)[O-]	-1%	nt	4%
O=C(O)c1cccnc1Cl	0%	11%	1%
SMILES	Cruzain Triton	Giardia FBPA inh	Cruzain inh noDet
COc1ccc(Cl)cc1Nc1ccc2cc(S(=O)(=O)N3CCCCC3)ccc2n1	-1%	nt	25µM*
COc1ccccc1NC(=O)c1ccc(NC(=O)COC(=O)C(C)C)cc1	-4%	-1%	3%
COc1ccc(/C=C2\SC(=S)N(CC(=O)Nc3nnc(C)s3)C2=O)cc1	-14%	1%	16µM*
CCc1cc2ccc(OC)cc2nc1SCC(=O)Nc1cc(C)on1	7%	-3%	10µM*
O=C(Oc1ccc(S(=O)(=O)F)cc1F)c1ccccc1Cl	0%	nt	8%
Cc1ccc(OC2C(O)COC2/C=C/C#Cc2ccc(C(C)(C)C)cc2)cc1 (stereo not drawn)	nt	0%[12.9 µM]	nt
Cc1ccc(CNC(=O)c2sc3ccc(S(=O)(=O)N4CCCCC4)cc3c2N)cc1	-7%	3%	?
Cc1ccc2c(CC(=O)Nc3ccc(S(=O)(=O)N4CCCCC4)cc3)coc2c1C	-9%	nt	25µM*
CNC(=O)c1cccc(-n2c(C)nc3cccnc32)c1C	0%	nt	11%
C=C(C)C1CCC(C)C(OC(C)=O)C1 (stereo not drawn)	nt	6%	nt
O=C(Nc1ccc(Br)cc1)c1ccc(N2C(=O)C3CC=C(Cl)CC3C2=O)cc1 (stereo not drawn)	-4%	4%	20µM*

Assay outcomes (PubChem)
